Results: PubChem BioAssay (NCATS)
The list shows a part of the results. Results filed as inconclusive are left out. Activity calls are given as the source filed them. Calls come from the whole dose curve; as a rule, active = well fitted inhibition curve with a large enough effect; inconclusive = small, poorly fitted or top-dose-only effect, or another doubt; inactive = no such curve, though single readings can be large or run the other way.

These compounds were tested against DNA polymerase kappa (Homo sapiens) (UniProt Q9UBT6) (assay: qHTS for Inhibitors of Polymerase Kappa: Confirmatory Assay for Cherry-picked Compounds (AID 720501)). Conditions: purified Pol-kappa, fluorescent strand-displacement substrate.
Procedure, shortened: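 Strand-displacement fluorescence read-out: TAMRA reporter released from a BHQ-2-quenched template, measured at 525/598 nm over a 10 min kinetic window. Substrate was 50 nM final; enzyme was 10 nM Pol-kappa, preincubated 15 min at room temperature with compound.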
Potency is the fitted concentration of half-maximal effect.

DNA polymerase kappa (Homo sapiens), sequence (Q9UBT6 whole entry, looked up): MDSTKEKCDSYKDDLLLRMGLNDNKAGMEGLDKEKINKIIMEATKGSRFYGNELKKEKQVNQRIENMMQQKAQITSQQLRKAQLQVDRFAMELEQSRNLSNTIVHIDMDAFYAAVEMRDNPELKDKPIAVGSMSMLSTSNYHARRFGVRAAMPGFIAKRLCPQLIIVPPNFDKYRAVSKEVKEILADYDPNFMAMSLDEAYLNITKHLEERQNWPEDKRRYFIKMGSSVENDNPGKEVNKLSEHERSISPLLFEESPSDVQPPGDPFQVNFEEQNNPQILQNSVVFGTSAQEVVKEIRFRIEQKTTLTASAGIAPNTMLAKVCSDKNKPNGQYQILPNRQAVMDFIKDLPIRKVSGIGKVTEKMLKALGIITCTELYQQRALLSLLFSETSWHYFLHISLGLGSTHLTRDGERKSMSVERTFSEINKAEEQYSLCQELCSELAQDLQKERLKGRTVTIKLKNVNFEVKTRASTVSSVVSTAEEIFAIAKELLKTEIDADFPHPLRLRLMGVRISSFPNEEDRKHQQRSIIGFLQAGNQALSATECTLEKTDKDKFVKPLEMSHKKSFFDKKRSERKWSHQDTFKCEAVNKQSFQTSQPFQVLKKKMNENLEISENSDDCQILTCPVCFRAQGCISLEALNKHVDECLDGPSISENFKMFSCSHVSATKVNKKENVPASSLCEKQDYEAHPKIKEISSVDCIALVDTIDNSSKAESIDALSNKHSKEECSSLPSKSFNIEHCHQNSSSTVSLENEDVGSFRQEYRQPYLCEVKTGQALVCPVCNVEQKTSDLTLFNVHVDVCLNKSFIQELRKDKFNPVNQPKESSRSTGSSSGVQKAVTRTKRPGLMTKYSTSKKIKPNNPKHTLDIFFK

Potency, active:
CN(C)CCNC(=O)c1ccc(Cl)c2cc3ccccc3nc12 21.2 µM
CCOc1cccc2c1N[C@@H](c1ccc(C(=O)O)cc1)[C@H]1CC=C[C@@H]21 2.38 µM
O=C1COc2c1ccc(O)c2O 6.7 µM
COc1ccc2[nH]c3c(C)c4cc[n+](C)cc4c(C)c3c2c1 1.34 µM
Cc1ccc(-c2nn(-c3ccccc3)cc2/C=C2\SC(=S)N(CCCCCC(=O)O)C2=O)o1 33.6 µM
Cc1ccc(-c2nc(SCc3ccc(Br)cc3)n3[nH]c(=O)cc3n2)cc1 16.8 µM
O=C(c1cc2c(s1)CCC2)N1CCN(c2ccccc2)CC1 42.3 µM
O=C(O)C(c1ccccc1)N1C(=O)/C(=C\c2ccc(-c3cccc(Cl)c3)o2)SC1=S (configuration not stated) 29.9 µM
Cc1cc(/C=C2\SC(=O)N(C)C2=O)c(C)n1-c1cccc(C(=O)O)c1 9.47 µM

These compounds were tested against DNA polymerase eta (Homo sapiens) (UniProt Q9Y253) (assay: qHTS for Inhibitors of Polymerase Eta: Confirmatory Assay for Cherry-picked Compounds (AID 720502)). Conditions: Pol eta primer extension, TAMRA/BHQ fluorescence, 10 min.
Procedure, shortened: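 Plates with 10 nM enzyme and compound stood 15 min at room temperature before substrate addition (50 nM final). Displacement of the TAMRA reporter from the BHQ-2 template was tracked for 10 min.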

DNA polymerase eta (Homo sapiens), sequence (Q9Y253 whole entry, looked up): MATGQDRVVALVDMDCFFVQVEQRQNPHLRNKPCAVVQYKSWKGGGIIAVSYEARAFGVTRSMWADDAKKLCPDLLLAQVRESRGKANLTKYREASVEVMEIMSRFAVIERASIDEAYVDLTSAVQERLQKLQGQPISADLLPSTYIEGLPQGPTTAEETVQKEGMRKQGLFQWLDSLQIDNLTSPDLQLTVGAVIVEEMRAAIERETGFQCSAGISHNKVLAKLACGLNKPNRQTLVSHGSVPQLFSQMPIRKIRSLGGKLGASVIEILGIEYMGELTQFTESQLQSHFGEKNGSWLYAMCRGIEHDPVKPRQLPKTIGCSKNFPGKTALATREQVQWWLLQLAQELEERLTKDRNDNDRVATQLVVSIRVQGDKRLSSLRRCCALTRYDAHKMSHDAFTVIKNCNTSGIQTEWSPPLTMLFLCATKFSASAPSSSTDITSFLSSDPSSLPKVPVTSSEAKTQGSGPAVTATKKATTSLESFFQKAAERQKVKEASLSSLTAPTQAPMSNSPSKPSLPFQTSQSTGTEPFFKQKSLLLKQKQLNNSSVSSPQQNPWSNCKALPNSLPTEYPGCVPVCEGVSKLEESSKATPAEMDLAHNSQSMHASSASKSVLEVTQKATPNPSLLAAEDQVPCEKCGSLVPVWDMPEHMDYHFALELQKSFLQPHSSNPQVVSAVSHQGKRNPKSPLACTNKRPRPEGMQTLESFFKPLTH

Potency, active:
CCOc1cccc2c1N[C@@H](c1ccc(C(=O)O)cc1)[C@H]1CC=C[C@@H]21 7.57 µM
O=C(COC(=O)CCC(=O)c1cccs1)NCc1ccco1 75.7 µM
O=C1COc2c1ccc(O)c2O 9.53 µM
Cc1cc(/C=N/Nc2ccc([N+](=O)[O-])cn2)c(C)n1-c1cccc(C(=O)O)c1 26.9 µM
N#C/C(=C\C1=C(N2CCOCC2)C(=C\c2ccccc2)/CC1)C(=O)Nc1ccccc1F 30.1 µM
COc1ccc2[nH]c3c(C)c4cc[n+](C)cc4c(C)c3c2c1 9.53 µM
Cc1c(CC(=O)N2CCN(C(=O)C3COc4ccccc4O3)CC2)c(=O)oc2c(O)c(O)ccc12 (configuration not stated) 7.57 µM
Cc1ccc(-c2nn(-c3ccccc3)cc2/C=C2\SC(=S)N(CCCCCC(=O)O)C2=O)o1 75.7 µM
O=C(N/N=C/c1ccco1)c1ccc(C(=O)N/N=C/c2ccco2)o1 53.6 µM
CN1CCN(CCCNC(=O)c2ccc(/C=C3\Oc4ccccc4N(Cc4ccc(Cl)cc4)C3=O)cc2)CC1 19 µM
C=CC1=C(C(=O)O)N2C(=O)[C@@H](NC(=O)/C(=N/OCC(=O)O)c3csc(N)n3)[C@H]2SC1 3.38 µM
O=C(O)C(c1ccccc1)N1C(=O)/C(=C\c2ccc(-c3cccc(Cl)c3)o2)SC1=S (configuration not stated) 75.7 µM
CCc1ccc2nc3sc(C(=O)Nc4nnc(CC)s4)c(N)c3cc2c1 60.1 µM
Cc1ccc(C(=O)O)cc1-c1ccc(/C=C2\SC(=O)N(CC(=O)Nc3ccc4c(c3)OCO4)C2=O)o1 19 µM
COc1ccc(Cl)cc1NC(=O)CCS(=O)(=O)c1ccc(Br)cc1 16.9 µM
Cc1cc(/C=C2\SC(=O)N(C)C2=O)c(C)n1-c1cccc(C(=O)O)c1 30.1 µM
O=C(CSc1nc2ccccc2c(=O)[nH]1)Nc1nc(-c2ccc(Br)cc2)cs1 75.7 µM
ON=C1/C(=N\O)CC2(C/C1=N/O)OCCO2 30.1 µM
